system: RXRa DBDmut IVT, anti-RXR (DBD mutation: RXRa K156A/R161A, NR concentration 90 nM); experiment: PBM binding z-score (relative to random genomic background probes); higher = stronger binding; sequences stand for … in GC…GCGATTGACAGCGTAGAATGAAGG
Procedure, shortened: (§1)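 Random background probes are the reference for binding z-scores. These scores derive from regression-normalized fluorescence on custom Agilent 4×180K protein-binding microarrays incubated 1 h with ligand-free nuclear receptor dimers. Binding was detected with antibodies against each partner (one per run).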

Sequence	PBM binding z-score
CCTAGCAGGCGAGGGTCACTCAAGCATTTCGCTT	0.212
CAAACTAGGTCACAGAGGGCAAAGTCCGTGCGTA	2.45
CCTTACGGGTCACGGGGTTATAGCACGACGAGCG	1.77
ATCGAAAGGTCGAGTTGAGTATAGAGAAAGGGAA	1.89
CCTTCTGGGCCATTCAGAGGTCATTGATCATATG	1.38
ATCGAAAAGTCGAAGGTGAGTATACCCACCCGAA	-0.665
CCTACTGGGCCATTCAGAGGTTATTGATCATATG	0.368
ATATGTAGGTTAGCGTCATTCAGAAAGTAGGGAA	-0.0875
TCATATAGGTCAAAGGTGAAAGTCGGTGTGGTAA	2.48
ATCGAACGGTCGACGAGGTGAGTATACACCGTTT	-0.546
TAGCCTAGGTCAAGCGGGCCAGTATAGTGTCGGC	0.428
ACTAGTTGGTCACCTGAGGTCACACACAATTCGG	1.53
CCTGGCAGGCCAGGGTCACTCAAGCATTTCGCTT	-0.63
CCTACTGGGGCACGAAAGGTCATTGATTCAGTGA	0.748
TAGCATAGGTCATGCGGGCCAGTATAGTGTCGGC	0.439
GATAGTTGGTCAGTAAAAGGTCACACACCGGTCG	0.579
CAAAGTAGGTCAAGAGGTCAAAGTCCGCTTCCCG	2.89
CGTCCAACGTCAGCAGGTCAGTGAAAGCGACGTG	-0.094
CAAACTAGGTCACAGAGGTCAAAGTTCGTGCGTA	3.36
CAAACTAGGTCACGAAAGGTCAAAGCCGAATGAC	2.11

Sequence	PBM binding z-score
CCTACTGTGCCATTCAGAGGTCATTGATCATATG	1.79
TGAATGACGTTAAAGATCAGGGAACGTGGCGTCG	-0.922
TCTAGCTGGTCAAAGGTCACACACTCGAAATGCG	1.15
ATCGAAAGGTCGACGAGGTGAGTATGCACCGTTT	1.3
CGAACTAAGTCAAAGGACAGTGAAAGGCGACGTA	0.0633
ATCGAAAGGTCGAAGGTCAGTATACCCACCCGAA	1.78
ATATGCAGGTTATCGGGTCATTCAGTTTGCGCAT	1.56
TCTTGTAGGTCAAAGGTTAAGAAAGCCGAAGCCT	1.98
GATACACGGTCAAGGCCAGAGTACGCGTATTGAT	-0.0133
CCTACTGGGCCAAAAAGGTAATTGATGCCGATAA	-0.561
AGTAGCAGGCCAAGGGTCACTCAAGATTAGTCCG	0.553
CAAACTAGGTCACAGAGGTTAAAGTCCGTGCGTA	2.38
ATATGTAGGTTACGTCCGGGTCATTCAGGCTATG	1.06
CAAACTAGGTCACAGAGGTCAAACTCCGTGCGTA	3.78
TGAATGAAGTTAAAGATCAGGGAACGTGGCGTCG	-0.803
CGTCAAAGTTCAAGGCAACGTAACAGAAAGCAGC	3.97
CCGACTGGGGCAAAGGTTACCATGCTCAGTACGA	-0.0654
TTACCAAGGTGAAAGGTCGGTGATGCACGCCTTG	-0.134
TGAATGAGGTTAAAGGTCAGGGAACGTGGCGTCG	1.87

system: THRa:RXRa (NR concentration 90 nM, RXRa partner concentration 90 nM); experiment: as above
Procedure, shortened: as §1

Sequence	PBM binding z-score
CCTAGCAGGCGAGGGTCACTCAAGCATTTCGCTT	1.79
CAAACTAGGTCACAGAGGGCAAAGTCCGTGCGTA	3.87
CCTTACGGGTCACGGGGTTATAGCACGACGAGCG	4
ATCGAAAGGTCGAGTTGAGTATAGAGAAAGGGAA	2.23
CCTTCTGGGCCATTCAGAGGTCATTGATCATATG	3.31
ATCGAAAAGTCGAAGGTGAGTATACCCACCCGAA	0.0744
CCTACTGGGCCATTCAGAGGTTATTGATCATATG	0.915
ATATGTAGGTTAGCGTCATTCAGAAAGTAGGGAA	0.15
TCATATAGGTCAAAGGTGAAAGTCGGTGTGGTAA	3.74
ATCGAACGGTCGACGAGGTGAGTATACACCGTTT	1.26
TAGCCTAGGTCAAGCGGGCCAGTATAGTGTCGGC	2.9
ACTAGTTGGTCACCTGAGGTCACACACAATTCGG	5.34
CCTGGCAGGCCAGGGTCACTCAAGCATTTCGCTT	2.96
CCTACTGGGGCACGAAAGGTCATTGATTCAGTGA	4.03
TAGCATAGGTCATGCGGGCCAGTATAGTGTCGGC	2.55
GATAGTTGGTCAGTAAAAGGTCACACACCGGTCG	3.59
CAAAGTAGGTCAAGAGGTCAAAGTCCGCTTCCCG	4.21
CGTCCAACGTCAGCAGGTCAGTGAAAGCGACGTG	0.784
CAAACTAGGTCACAGAGGTCAAAGTTCGTGCGTA	4.93
CAAACTAGGTCACGAAAGGTCAAAGCCGAATGAC	5.07

Sequence	PBM binding z-score
CCTACTGTGCCATTCAGAGGTCATTGATCATATG	3.38
TGAATGACGTTAAAGATCAGGGAACGTGGCGTCG	-0.478
TCTAGCTGGTCAAAGGTCACACACTCGAAATGCG	3.88
ATCGAAAGGTCGACGAGGTGAGTATGCACCGTTT	3.73
CGAACTAAGTCAAAGGACAGTGAAAGGCGACGTA	0.219
ATCGAAAGGTCGAAGGTCAGTATACCCACCCGAA	3.31
ATATGCAGGTTATCGGGTCATTCAGTTTGCGCAT	3.49
TCTTGTAGGTCAAAGGTTAAGAAAGCCGAAGCCT	3.76
GATACACGGTCAAGGCCAGAGTACGCGTATTGAT	0.429
CCTACTGGGCCAAAAAGGTAATTGATGCCGATAA	0.109
AGTAGCAGGCCAAGGGTCACTCAAGATTAGTCCG	2.76
CAAACTAGGTCACAGAGGTTAAAGTCCGTGCGTA	4.12
ATATGTAGGTTACGTCCGGGTCATTCAGGCTATG	4.01
CAAACTAGGTCACAGAGGTCAAACTCCGTGCGTA	4.66
TGAATGAAGTTAAAGATCAGGGAACGTGGCGTCG	-0.586
CGTCAAAGTTCAAGGCAACGTAACAGAAAGCAGC	1.72
CCGACTGGGGCAAAGGTTACCATGCTCAGTACGA	1.74
TTACCAAGGTGAAAGGTCGGTGATGCACGCCTTG	2.66
TGAATGAGGTTAAAGGTCAGGGAACGTGGCGTCG	4.33
